# Test results taken from ChEMBL document CHEMBL3988442, “University of Dundee, Small-Polar-MMV Screening Library” (2021).
# In all, about 66,000 compounds went through this assay and about 960 (1.5%) showed an effect of 50% or more. The full list was thinned out, with strong results kept by preference.
# Tested on: Trypanosoma brucei
# Test: Trypanosoma brucei 72 hour study
# Format: functional, organism-based
# Set-up: scale not given: in the data most compounds retested in dose-response had high values
smiles,measurement,setting,value
Cc1ccc(-c2cc(C(F)(F)F)nc(N3CCOCC3)n2)s1,Percent Effect,"30 µM, 30.03 µM",-24.17%
N#Cc1cn(C2CC2)c(=O)n(Cc2noc(-c3cccs3)n2)c1=O,Percent Effect,"30.3 µM, […]",18.62%
Cc1c(C)n(-c2ccccn2)c2nc3c(c(N)c12)CCCC3,Percent Effect,"30 µM, 30.03 µM",65.81%
COc1cc(CNC(C)c2ccc(F)c(F)c2)cc2c1OCCO2.O=C(O)C(=O)O (stereo not drawn),Percent Effect,"30.3 µM, […]",100.7%
CCOC(=O)C1CC2(CCCCC2)N2CCC(=O)N12 (stereo not drawn),Percent Effect,"30.3 µM, […]",-30.31%
Cl.O[C@@H]1CN(Cc2ccc(F)cc2)CC[C@H]1NCc1ccccn1,Percent Effect,"30.3 µM, […]",5.839%
Cl.Cl.O=C([C@@H]1CSCN1)N1CC2(CCNCC2)c2cc(Cl)ccc21,Percent Effect,"30.3 µM, […]",-15.46%
COc1ccc(C(=O)C2CCCN(c3cc(N)ncn3)C2)c(C)c1 (stereo not drawn),Percent Effect,"30.3 µM, […]",35.59%
CN(CCO)CC1COCCN1C(=O)C1CCCCC1.O=CO (stereo not drawn),Percent Effect,"30 µM, 30.03 µM",-4.713%
Cc1ccsc1C(=O)NCc1ccnc(C2CCCOC2)n1 (stereo not drawn),Percent Effect,"30.3 µM, […]",54.51%
O=C1NCC2(CCCN(Cc3ccc(F)cc3)C2)Oc2ccccc21 (stereo not drawn),Percent Effect,"30.3 µM, […]",13.09%
CN(C)C(=O)COCC1CN(S(C)(=O)=O)Cc2ncn(C)c21.O=C(O)C(F)(F)F (stereo not drawn),Percent Effect,"30.3 µM, […]",-29.75%
CNCc1ccc([C@@H]2CN(C)C[C@H]2C(N)=O)cc1.Cl,Percent Effect,"30.3 µM, […]",-7.095%
Fc1cccc(N2CCCC3(CN(Cc4ccncc4)CCO3)C2)c1.O=C(O)C(F)(F)F.O=C(O)C(F)(F)F.O=C(O)C(F)(F)F (stereo not drawn),Percent Effect,"30 µM, 30.03 µM",7.874%
N[C@H]1CC[C@@H](n2cc(C(=O)N[C@H]3CCCc4ccccc43)nn2)CC1,Percent Effect,"30 µM, 30.03 µM",-48.79%
CNc1ncc(-c2ccc(NC(=O)[C@@H]3CCCCN3)cc2)cn1,Percent Effect,"30.3 µM, […]",7.595%
COc1ccccc1CC1CCN(C(=O)CCN2CCOC2=O)CC1,Percent Effect,"30.3 µM, […]",4.544%
CN(C)[C@@H]1CN(Cc2ccccc2O)C[C@H]1c1cn(C)c2ccccc12.Cl,Percent Effect,"30.3 µM, […]",100%
COc1cccc(-c2cc(NCCO)nc3[nH]ccc23)n1,Percent Effect,"30.3 µM, […]",-6.078%
O=C(NCc1ccco1)[C@@H]1CCO[C@@H]2CCN(CC3CC3)C[C@@H]21.O=C(O)C(F)(F)F,Percent Effect,"30 µM, 30.03 µM",-21.92%
CCc1csc(CNC2CCN(Cc3ccccc3)C2)n1 (stereo not drawn),Percent Effect,"30.3 µM, […]",-9.701%
Cc1nc(CN2CCCC(NCc3nc4ccccc4s3)C2)no1 (stereo not drawn),Percent Effect,"30.3 µM, […]",74.19%
same,Percent Effect,"10 mM, 10 mM as filed; unlikely as a test dose",66.41%
Cc1nc(CCNC2CCN(Cc3ccccc3)C2)sc1C (stereo not drawn),Percent Effect,"30.3 µM, […]",-17.04%
Cc1nc(CN2CCCC(NCc3ccc(Cl)s3)C2)no1 (stereo not drawn),Percent Effect,"30.3 µM, […]",-4.21%
same,Percent Effect,"10 mM, 10 mM as filed; unlikely as a test dose",-21.78%
Cc1nc(CNC2CCN(Cc3ccccc3)C2)sc1C (stereo not drawn),Percent Effect,"30.3 µM, […]",100.1%
Cc1nc(CN2CCCC(NCc3csc(C(C)(C)C)n3)C2)no1 (stereo not drawn),Percent Effect,"30.3 µM, […]",71.04%
same,Percent Effect,"10 mM, 10 mM as filed; unlikely as a test dose",-25.98%
Cc1nc(CN2CCCC(NCc3cnc(C(C)(C)C)s3)C2)no1 (stereo not drawn),Percent Effect,"30.3 µM, […]",-11.81%
Cc1nc(CN2CCCC(NCc3ccsc3)C2)no1 (stereo not drawn),Percent Effect,"30 µM, 30.03 µM",-22.48%
Cc1nc(CN2CCCC(NCc3cccc4ccccc34)C2)no1 (stereo not drawn),Percent Effect,"30.3 µM, […]",-31.57%
same,Percent Effect,"10 mM, 10 mM as filed; unlikely as a test dose",-42.23%
Nc1cc(N2CCCC(CO)(Cc3ccccc3F)C2)nc(N)n1 (stereo not drawn),Percent Effect,"30 µM, 30.03 µM",15.39%
CCn1nc2c(cc1=O)CN(Cc1coc(-c3ccccc3)n1)CC2,Percent Effect,"30.3 µM, […]",3.49%
CCOCC(=O)N1CCC2(CC1)COCCN2CCN(C)C.O=C(O)C(F)(F)F.O=C(O)C(F)(F)F,Percent Effect,"30.3 µM, […]",-7.88%
CCCNC(c1ccc(F)cc1)c1cccnc1.Cl.Cl (stereo not drawn),Percent Effect,"30 µM, 30.03 µM",-17.83%
CN(C)C(=O)c1ccc(C2CCCNC2)nc1.Cl.Cl (stereo not drawn),Percent Effect,"30.3 µM, […]",-34.47%
Cl.c1nc(CCC2CCCN2)cc(N2CCCCCC2)n1 (stereo not drawn),Percent Effect,"30.3 µM, […]",-0.6472%
COc1ncccc1NC(=O)NCC1CCS(=O)(=O)C1 (stereo not drawn),Percent Effect,"30 µM, 30.03 µM",51.37%
COc1ncccc1NC(=O)NCC1CC1,Percent Effect,"30.3 µM, […]",14.51%
CCN1CCC(CNC(=O)Nc2cccnc2OC)CC1,Percent Effect,"30.3 µM, […]",3.244%
CCOc1ccc(C(=O)N2CCCC(n3nc(C)nc3C)C2)cc1 (stereo not drawn),Percent Effect,10 µM,-77.91%
Cc1nnc(N2CCCC3(CN(c4ccccn4)CCO3)C2)o1.O=C(O)C(F)(F)F (stereo not drawn),Percent Effect,"30.3 µM, […]",1.863%
Cc1cc(NCc2cc(C)oc2C(F)(F)F)n2nc(C)cc2n1,Percent Effect,"30 µM, 30.03 µM",27.35%
COc1ccccc1C1(CNc2ccc(C(=O)N(C)C)cn2)CC1,Percent Effect,"30 µM, 30.03 µM",-17.01%
COc1ccccc1C1(CNc2cc(C(=O)N(C)C)ccn2)CC1,Percent Effect,"30 µM, 30.03 µM",-21.75%
COc1ccccc1C1(CNc2ccnc(C(=O)N(C)C)c2)CC1,Percent Effect,"30 µM, 30.03 µM",98.99%
